From PubChem BioAssay
Pf Dd2 inh: Plasmodium falciparum Dd2 growth inhibition. P. falciparum Dd2 growth, SYBR Green, 72 h. Potency, µM (series often up to 28.9 µM), for inactives: at the highest dose activity, negative = inhibition, actives largely listed as inhibitors. 120,000 tested, 4.3% active; active = well fitted inhibition curve with a large enough effect;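 also: plate controls were DMSO vehicle for no effect and reference drug for full effect; nearly all actives have a fitted effect of over 65% in size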
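Infected erythrocytes (Dd2, 0.3% parasitemia, 2.5% hematocrit final) are added to compound in RPMI-1640/Albumax II medium, grown 72 h at 37C in low oxygen, then lysed with saponin/Triton-X containing SYBR Green and read by fluorescence.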
* hit, by the source's call; i = inactive; [ ] = another dose, or the depositor's remark. The full list was thinned out, with hits kept by preference. Potency is read from the fitted curve at half-maximal effect.

SMILES	Pf Dd2 inh
COc1cccc2c1Oc1nc(-c3ccccc3)nc(SCC(=O)N3CCCCC3)c1C2	-22.9%
O=C1NC2(CCN(CC3CCCCC3)CC2)COc2ccccc21	10µM*
CCNC(=O)c1cccc2c1CCN2C(=O)Nc1ccc(C)cc1	i
O=[N+]([O-])c1cc(-c2nc(-c3ccco3)no2)ccc1NCc1ccccc1	-8.0%
N#Cc1ccc(CN2CCC3(CC2)CC(c2cccnc2)=NO3)cc1	i
COCCNC(=O)[C@@H]1C[C@H](Oc2ccccc2)CN1S(=O)(=O)Cc1ccccc1	-16.6%
COc1ccc(NC(=O)N2C[C@@H]3C[C@H](C2)c2c(NC(=O)c4ccc5c(c4)OCO5)ccc(=O)n2C3)cc1	-9.6%
COc1ccc(C(=O)Nc2ccc(-c3nnc4n3CCCC4)cc2)cn1	7.08µM*
Cc1ccc(-c2cnc([C@@H]3COCCN3Cc3cnc[nH]3)[nH]2)cc1	i
COc1cccc(CN2Cc3cc(NC(=O)c4cc(OC)cc(OC)c4)ccc3OCC2=O)c1	4.47µM*
O=C(Nc1cccc(-n2cccn2)c1)C1CCCN1C(=O)C1CC1 (stereo not given)	1.7%
CC(C)n1cnnc1CC1CCN(C(=O)CN(C)S(=O)(=O)c2cccs2)CC1	-23.1%
COc1ccc(-n2nc(C(=O)NCc3ccc(F)cc3)c3c4ccccc4n(C)c3c2=O)cc1	1.9%
O=C(c1ccco1)N1CCC(Oc2cccc(F)c2)C1 (stereo not given)	i
O=C(CC1CCOCC1)NCc1ccc(F)cc1	-14.6%
CCOC(=O)C1(Cc2ccccc2)CCCN(S(=O)(=O)c2cccs2)C1 (stereo not given)	-2.3%
Cc1c(C(=O)OC2CCCC2)[nH]c2c1C(=O)CC(c1ccc(Cl)cc1)C2 (stereo not given)	-13.8%
CC(C)(C)C(=O)Nc1nc2c(s1)C[C@@H]1[C@](C)(CO)[C@H](O)CC[C@@]1(C)[C@@H]2CC(=O)Nc1cccc(O)c1	8.91µM*
CCN(CC)C(=O)CCC1CCN(C(=O)c2ccccc2F)CC1	0.5%
CC1(c2ccccc2)N(Cc2ncccn2)C(=O)OC12CCN(C(=O)Cc1ccc(Cl)cc1)CC2 (stereo not given)	12.6µM*
CC(=O)Nc1ccc(CN2CCCC23Cc2ccccc2CNC3=O)cc1 (stereo not given)	-0.8%
COc1ccccc1-c1ccc2ncc(Nc3cccc(N[S+](C)(=O)[O-])c3)n2n1	i
Cn1cc(S(=O)(=O)c2cccc(Cl)c2)c(=O)c2cc(F)c(N3CCCCCC3)cc21	i
O=C(NCc1nnc2n1C(C(=O)N1CCOCC1)CC2)c1ccc(Cl)cc1Cl (stereo not given)	11.3%
CCOC(=O)c1ccc(NC(=O)c2cc3c([nH]c2=O)CC(c2ccccc2)CC3=O)cc1 (stereo not given)	-9.7%
SMILES	Pf Dd2 inh
CN(Cc1cccnc1)c1nc2c(c(=O)[nH]1)CCN(Cc1ccc(Cl)c(F)c1)CC2	20.1%[5.79 µM]
CC(=O)N1CCC2(CC1)CC(N(Cc1ccc(F)cc1)C1CC1)CCO2 (stereo not given)	9.3%
COc1ccc(-c2ccc3onc(C)c3n2)cc1OC	10.6%[44.1 µM]
COc1ccc2nc(C[C@@H]3C[C@@H](C(C)C)[C@H](CNC(=O)COCC(=O)O)C=C3C)[nH]c2c1	-16.2%[44.1 µM]
COc1ccc(OC)c(NC(=O)CSC2=Nc3ccccc3C3=NC(CC(=O)NCc4ccco4)C(=O)N23)c1 (stereo not given)	i
COC(=O)c1scc(-c2ccc(C)cc2)c1S(=O)(=O)Nc1cc(C)c(Cl)cc1OC	8.91µM*
CCCCOc1cccc(C(=O)N2CCN(CCc3ccncc3)CC2)c1	-28.7%
O=C(C1CCOCC1)N1CCC(N2C(=O)C(OCC3CC3)C23CCCCC3)CC1 (stereo not given)	10.9%
COc1cccc(-c2nc(N3CCOCC3)cc3c2CN(CC2CC2)C3=O)c1OC	3.7%[44.1 µM]
COC[C@@H]1[C@@H](NC(=O)c2ccc3c(c2)ncn3C)[C@@H]2CCO[C@H]12	-20.8%
COc1ccc2nc(C[C@@H]3C[C@@H](C(C)C)[C@H](CN4C(=O)C(C)=C(C)C4=O)C=C3C)[nH]c2c1	i
O=C(NCc1ccccc1Cl)c1cc2c(s1)-c1ccccc1SC2	-1.0%
c1cncc(CN2CCC[C@H]2c2nc(-c3ccc(-n4ccnc4)nc3)no2)c1	8.91µM*
Cc1cccc(NC(=O)N2CC(C(=O)N(C)C)C3(CCOCC3)C2)c1 (stereo not given)	i
CCOc1ccccc1NC(=O)c1sc2nc(-c3ccc(OC)cc3)ccc2c1N	16.4%
CN1CCOC[C@H]1c1ncc(-c2cccc(F)c2)[nH]1	0.1%[44.1 µM]
CN(C(=O)Cc1cccc(Cl)c1)C1CCCc2ccccc21 (stereo not given)	14.1µM*
O=C(NCc1nnc2n1C(C(=O)NCc1ccc(F)cc1)CC2)c1ccc(Cl)cc1Cl (stereo not given)	10.2%
Cn1c(CN2CCC3(CCNCC3)C2)nc2ccccc21	-4.9%
CN(C)C(=O)c1cccc2c1CCN2C(=O)Nc1ccc(F)cc1	-6.0%
